Screening data (PubChem BioAssay)
NR2F2 inh: NR2F2 transcriptional activity inhibitors, primary screen, cell-based, luciferase reporter, HEK293T, luminescence; HEK293T NGFI-A luciferase reporter; inhibition, % at 8.6 µM; 370,000 tested, 0.7% active;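 active = inhibition above a per-plate cutoff, mean inhibition of test wells between control levels plus 3 SD, cut at about 38% in these data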;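 also: cells cotransfected with COUP-TFII expression vector driving the NGFI-A reporter; 0% = median of COUP-TF2 test wells and 100% = reporter-only cells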
Target sequence (P24468 whole entry, looked up): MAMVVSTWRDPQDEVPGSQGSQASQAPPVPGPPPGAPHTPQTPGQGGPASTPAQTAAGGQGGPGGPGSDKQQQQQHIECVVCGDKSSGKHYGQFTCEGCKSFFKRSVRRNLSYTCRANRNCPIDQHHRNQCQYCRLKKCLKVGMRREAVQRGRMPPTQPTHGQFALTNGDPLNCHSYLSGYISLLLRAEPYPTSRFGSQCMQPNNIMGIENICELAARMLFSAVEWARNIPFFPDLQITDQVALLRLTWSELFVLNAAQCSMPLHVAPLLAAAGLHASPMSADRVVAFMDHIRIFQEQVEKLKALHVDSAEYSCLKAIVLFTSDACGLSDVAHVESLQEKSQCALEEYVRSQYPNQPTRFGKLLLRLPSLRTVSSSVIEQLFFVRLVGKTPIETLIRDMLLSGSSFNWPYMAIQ
Env fusion inh: inhibitors of HIV-1 Env-driven cell-cell fusion, primary screen, HeLa-JRFL effector, CEM21 target cells, luciferase | inhibition, % at 12.3 µM | 360,000 tested, 1.1% active;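 active = mean replicate inhibition score of at least 50 and every replicate individually at or above 50; inconclusive = only one of the two criteria met; inactive = mean below 50 and not all replicates reaching 50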;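 also: 0% = plate neutral controls and 100% = maraviroc near 300 nM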
Gli-Sufu block: Gli-Sufu pathway antagonists, primary screen, luciferase luminescence, Sufu-KO-LIGHT cells, uHTS; inhibition, % at 5 µM; 340,000 tested, 0.74% active; Sufu-KO-LIGHT fibroblasts, Gli luciferase reporter luminescence;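 active = inhibition above about 55%, limit read from the data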;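 also: 0% = DMSO-treated cells and 100% = wells with medium but no cells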
aDG glyco up: activators of alpha-DG glycosylation, primary screen, uHTS, Pro5-aDG cells, AlphaScreen; alpha-DG glycosylation AlphaScreen (IIH6); 0% Pro5, 100% B10-LARGE cell signal; activation, % at 10 µM; 360,000 tested, 0.22% active;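 active = activation of at least 8% versus controls, or a plate z-score of at least 8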;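 also: Pro5 are CHO cells carrying HIG-tagged alpha-DG that lacks glycosylation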
GalR3 antag: GalR3 antagonists in HEK293 cells, primary screen, cell-based, fluorescence readout. HEK293 GalR3-CNG cAMP membrane potential fluorescence; galR3 body fused to GalR1 C-terminus. inhibition, % at 3 µM. 360,000 tested, 0.44% active. Galanin receptor type 3 (Homo sapiens), O60755;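 active = inhibition above the screen-wide average plus 3 SD, cut at about 13% in these data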;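 also: forskolin and galanin both at EC90 stimulate the cells; cAMP rise reported by CNG channel membrane potential dye signal; 0% = forskolin plus galanin with DMSO and 100% = forskolin alone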
Active calls of the source: *; [ ] = dose if it differs, or a comment. Rows were chosen to be rich in hits. Some 2.1% of all compounds tested hit in one or more screens of this group.

`COc1cccc(C(=O)Nc2ccc(N3CCN(Cc4ccccc4)CC3)cc2)c1` gave NR2F2 inh 19, Env fusion inh -26, Gli-Sufu block 1, aDG glyco up 3 and GalR3 antag -6.
For CN1CCN(C(=O)C[C@H]2CC[C@@H]3[C@H](COC[C@@H](O)CN3C(=O)C3CCOCC3)O2)CC1 the results were Env fusion inh 8[16.7 µM].
`O=C(C[C@H]1CC[C@@H](NC(=O)C2CCC2)[C@@H](CO)O1)NCc1ccncc1` gave Env fusion inh -29[16.7 µM].
For COc1ccc2c(c1)OC[C@H]1[C@H]2N2C(=O)CN(Cc3ccc(C)cc3)C(=O)[C@@]2(C)[C@H]1c1ccccc1 the results were NR2F2 inh -7, Env fusion inh 87*, Gli-Sufu block 2, aDG glyco up 0 and GalR3 antag -8.
C[C@@H]1CCCCO[C@@H](CN(C)S(=O)(=O)c2cccs2)[C@@H](C)CN([C@@H](C)CO)C(=O)c2cc(NS(=O)(=O)c3cccs3)ccc2O1 was read as Env fusion inh -33[16.7 µM].
`C[C@@H]1CN([C@@H](C)CO)C(=O)c2cc(NC(=O)Nc3ccc4c(c3)OCO4)ccc2O[C@@H](C)CCCCO[C@H]1CN(C)Cc1ccc(Cl)c(Cl)c1` gave Env fusion inh 67*[16.7 µM].
For O=C(C[C@@H]1CC[C@H]2[C@@H](COC[C@@H](O)CN2Cc2cccc(F)c2)O1)NCc1ccncc1 the results were Env fusion inh -9[16.7 µM].
For CN(C)CCNc1cccc2sc3ccc(O)cc3c(=O)c12 the results were NR2F2 inh -22, Env fusion inh -14, aDG glyco up 0 and GalR3 antag -8.
For C[C@H](O)C#Cc1ccc2c(c1)O[C@H](CN(C)C(=O)c1ccccc1)[C@H](C)CN([C@@H](C)CO)S2(=O)=O the results were Env fusion inh 18[16.7 µM].
For C[C@H]1CCCCO[C@H](CN(C)Cc2ccc(C(=O)O)cc2)[C@@H](C)CN([C@@H](C)CO)C(=O)c2cc(NS(C)(=O)=O)ccc2O1 the results were Env fusion inh 26[16.7 µM].
For C[C@H](NC(=O)c1ncn2c1c(=O)[nH]c1ccc(Br)cc12)c1ccccc1 the results were NR2F2 inh -11, Env fusion inh 57*, aDG glyco up 0 and GalR3 antag -4.
`Cc1sc2nc(CSCC(=O)Nc3ccc(C(F)(F)F)cc3)[nH]c(=O)c2c1C` gave NR2F2 inh 3, Env fusion inh 78*, Gli-Sufu block 1, aDG glyco up 0 and GalR3 antag -6.
`COc1cccc(-c2cnc3c(c2)C(=O)N([C@H](C)CO)C[C@@H](C)[C@@H](CN(C)C(=O)Nc2c(C)noc2C)O3)c1` gave Env fusion inh -13[16.7 µM].
CCOC(=O)CCCCCC(=O)Nc1ccc2c(c1)CC(=O)N([C@H](C)CO)C[C@H](C)[C@H](CN(C)S(=O)(=O)c1ccc(OC)cc1)O2 was read as NR2F2 inh 2, Env fusion inh 96*, Gli-Sufu block -25, aDG glyco up 0 and GalR3 antag -5.
C[C@H](CO)N1C[C@H](C)[C@H](CN(C)C(=O)Nc2ccccc2)Oc2c(NS(=O)(=O)c3ccc(F)cc3)cccc2C1=O was read as Env fusion inh 88*[16.7 µM].
Screening O=C1c2cccc(NCCNCCO)c2C(=O)c2cccc(NCCNCCO)c21 returned NR2F2 inh 1, Env fusion inh 59*, Gli-Sufu block -10, aDG glyco up 1 and GalR3 antag -2.
`Cc1cc(Cl)ccc1OCC(=O)N1CCCN(C(=O)COc2ccc(Cl)cc2C)CC1` gave NR2F2 inh 21, Env fusion inh 115*, Gli-Sufu block 10, aDG glyco up 1 and GalR3 antag 1.
For O=C(C[C@@H]1C=C[C@H](NC(=O)CCN2CCCCC2)[C@@H](CO)O1)Nc1ccc(-c2ccccc2)cc1 the results were Env fusion inh 5[16.7 µM].
For Cc1cc(NC(=O)CS(=O)(=O)c2cn(Cc3ccc(F)cc3)c3ccccc23)no1 the results were NR2F2 inh 30, Env fusion inh 79*, Gli-Sufu block 6 and aDG glyco up 0.
`C[C@H](CO)N1C[C@H](C)[C@@H](CN(C)S(C)(=O)=O)Oc2ccc(NC(=O)Nc3cccc4ccccc34)cc2CC1=O` gave Env fusion inh 17[16.7 µM].
